Experimental data taken from the OligoGym collection.

target: S100P; test: pooled miR-30 sensor sort-seq; sequence = guide strand; conditions: shRNA
Also: reference of the scale not given here.

Sequence | sensor-assay potency score (higher = more potent)
TGTCTTTTCCACTCTGCAGGAA | -0.419
TTGGTCAGGGTCTGCGTGCTGC | -0.458
GAACTCACTGAAGTCCACCTGG | -0.698
TTGAGCAATTTATCCACGGCAT | -0.537
TCCATTGGCGTCCAGGTCCTTG | -1.46

target: SACS; test: as above; conditions: shRNA

Sequence | sensor-assay potency score (higher = more potent)
TAAAATATCATCTTTTGCCATA | -0.814
TTTCACAATAACATGTCTCATG | -0.427
TTTCCAACCATCTTCTACCATC | -0.995
TTTTCTGTGACAACTCATCTGA | 0.17
TTCATAAACAAGTCTTTGCGGG | -0.207
TTTTAGATTAGTCTGCTGCAGA | -0.586
ATAACTTTGCAACTCGTCCTTC | 0.248
TTTGAGAGTAAGTCTGTCCGGC | 0.448
TTTCTGACAGCTGAACTCCTAC | -0.234
TTGACTTTACCAATCTACCATC | -1.12
TAGAGTATCAACAACAATGTCA | 0.305

target: SAMD10; test: as above; conditions: shRNA

Sequence | sensor-assay potency score (higher = more potent)
TGCTTCTTGAGCCACTTGCAGA | -1.33
TTACTTCTCATGAATAGAGGGG | 0.161
TAAATAAACAGACTCCCTGGGA | -0.205
ATGCTCTCAGCTGACACCGTGT | -1.22
TATGGTACAGGCCATAGTGGTC | -1.37
TAAATAATGATGAAAGTGCTTG | -0.363
TGCAGGAGCTTGATTGGCCTGC | -1.14
TAGTGGTCAGAGTACAGCCGGC | -1.02
TTGTGGGGACAGTGCTTCTTGA | -1.41
TAGACGAGGTAGTTGTGGGGAC | -0.47
ATAGTGGTCAGAGTACAGCCGG | -1.22
TTGTGCCACATTTTGTCTCTGG | -0.0935

target: SAMD3; test: as above; conditions: shRNA

Sequence | sensor-assay potency score (higher = more potent)
TTGTTTCACATTTCTTCTCTGT | 0.377
TAAATCCATCAGAACAGCCTGG | -0.235
TTTTTCTCCACCAACCAACTGC | -0.0677
TTCAACATGTCTTCATCTGTGT | 0.839
TTAACTTCCAACACAGGTGTGG | 0.183
TGTAACACAGTCGTCCACCTTT | -0.369
TTCTGCTCTGCTAACATGCATT | -1.16
TTCTCCACCAACCAACTGCAGA | -1.35
TAAAACATAGGACTTCGTCCAC | 0.0328
TTGCTCATCATCTTCTATGGGT | 0.349
TTGAAATCTATGAACTAGCTCT | 0.87
